Test results as given in PubChem BioAssay (Tox21).
“And” between values parts separate entries of the source, which are not always exact repeats. Identical values can stand only once. Inconclusive results are not listed. More than one record can exist for a structure, and the calls need not agree. The source made the active and inactive calls. Calls follow the shape of the dose curve; as a rule, active = well fitted curve in the direction sought with a large enough effect in the repeat runs; inconclusive = weak or mixed curves; inactive = no such curve, though single readings can be large; an effect the other way counts as inactive or inconclusive.

Tests used:
[1] = qHTS RealTime-Glo MT Cell Viability Assay in HepG2 cells - 8 hour (AID 1224873); also: nearly all actives have a fitted effect of over 55% in size; also: potency is read from the fitted curve at half-maximal effect
Procedure, shortened: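 HepG2 cells (600/well) mixed with RealTime-Glo MT reagent, settled 5 h at 37 C/5% CO2 before compound addition. Nonlytic NanoLuc luminescence from viable-cell prosubstrate reduction read repeatedly during 40 h treatment at 37 C.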

[2] = qHTS RealTime-Glo MT Cell Viability Assay in HEK293 cells - 40 hour (AID 1224874); details: RealTime-Glo luminescence; max response: stronger effect = lower value; also: nearly all actives have a fitted effect of over 50% in size; also: potency is read from the fitted curve at half-maximal effect
Procedure, shortened: (§1)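 HEK293 cells mixed with RealTime-Glo reagents (NanoLuc plus cell-permeant prosubstrate) at 600 cells/well, preincubated 5 h at 37 C/5% CO2, then given 23 nL compound in DMSO. Nonlytic luminescence from viable cells was read at 0, 8, 16, 24, 32 and 40 h.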

[3] = A CellTox Green Cytotoxicity Assay to monitor cytotoxicity in HEK293 cells - 24 hour (AID 1224875); also: nearly all actives have a fitted effect of over 45% in size; also: potency is read from the fitted curve at half-maximal effect; as to activity change: series mostly up to about 77 µM
Procedure, shortened: (§2)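 HEK293 cells premixed with CellTox Green dye were seeded at 600 cells/well and left 5 h at 37 C/5% CO2 before pin transfer of 23 nL compound in DMSO. Fluorescence from dye bound to dead-cell DNA was read during 40 h treatment.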

[4] = A CellTox Green Cytotoxicity Assay to monitor cytotoxicity in HepG2 cells - 16 hour (AID 1224876); also: nearly all actives have a fitted effect of over 45% in size; also: potency is read from the fitted curve at half-maximal effect
Procedure, shortened: (§3)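 HepG2 cells were seeded together with the CellTox Green dye at 600 cells/well, left 5 h at 37 C/5% CO2, then given compounds in DMSO. Fluorescence from dye bound to dead-cell DNA was read repeatedly over 40 h of treatment at 37 C.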

[5] = qHTS RealTime-Glo MT Cell Viability Assay in HepG2 cells - 32 hour (AID 1224877); also: nearly all actives have a fitted effect of over 55% in size; also: potency is read from the fitted curve at half-maximal effect
Procedure, shortened: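 HepG2 cells (600/well) were dispensed with RealTime-Glo reagents, incubated 5 h at 37 °C, then treated with compounds in DMSO for up to 40 h. Nonlytic NanoLuc luminescence reflecting viable cells was read at each stated time point.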

[6] = A CellTox Green Cytotoxicity Assay to monitor cytotoxicity in HepG2 cells - 24 hour (AID 1224878); also: nearly all actives have a fitted effect of over 45% in size; also: potency is read from the fitted curve at half-maximal effect
Procedure, shortened: as §3

[7] = A CellTox Green Cytotoxicity Assay to monitor cytotoxicity in HepG2 cells - 40 hour (AID 1224879); also: nearly all actives have a fitted effect of over 40% in size; also: potency is read from the fitted curve at half-maximal effect
Procedure, shortened: as §3

[8] = qHTS RealTime-Glo MT Cell Viability Assay in HEK293 cells - 0 hour (AID 1224880); also: top concentration of the series differs between compounds; nearly all actives have a fitted effect of over 45% in size
Procedure, shortened: as §1

[9] = A CellTox Green Cytotoxicity Assay to monitor cytotoxicity in HEK293 cells - 32 hour (AID 1224881); also: nearly all actives have a fitted effect of over 40% in size; also: potency is read from the fitted curve at half-maximal effect
Procedure, shortened: as §2

[10] = A CellTox Green Cytotoxicity Assay to monitor cytotoxicity in HepG2 cells - 0 hour (AID 1224882); also: nearly all actives have a fitted effect of over 35% in size; also: potency is read from the fitted curve at half-maximal effect
Procedure, shortened: as §3
% is scaled to controls: 0 for no effect and ±100 for the full control effect.

CCc1ccc(C)nc1
inactive: Potency [1] | max response [2] -9.25% | Potency [3] | Potency [4] | Potency [5] | Potency [6] | Potency [7] | Potency [8] | Potency [9] | Potency [10]

CCc1cccc(CC)c1N(COC)C(=O)CS(=O)(=O)O
inactive: Potency [1] | max response [2] 20.8% | Potency [3] | Potency [4] | Potency [5] | Potency [6] | Potency [7] | Potency [8] | Potency [9] | Potency [10]

Cc1cccc(C)n1
inactive: Potency [1] | max response [2] -0.971% | Potency [3] | Potency [4] | Potency [5] | Potency [6] | Potency [7] | Potency [8] | Potency [9] | Potency [10]

COc1cc(C(=O)NS(=O)(=O)c2ccccc2C)ccc1Cc1cn(C)c2ccc(NC(=O)OC3CCCC3)cc12
inactive: Potency [1] | max response [2] -0.13% | Potency [3] | Potency [4] | Potency [5] | Potency [6] | Potency [7] | Potency [8] | Potency [9] | Potency [10]

Cc1c(C(=O)O)cccc1[N+](=O)[O-]
inactive: Potency [1] | max response [2] -5.1% | Potency [3] | Potency [4] | Potency [5] | Potency [6] | Potency [7] | Potency [8] | Potency [9] | Potency [10]

C=CC(C)C#N (stereo not given)
inactive: Potency [1] | max response [2] 11.1% | Potency [3] | Potency [4] | Potency [5] | Potency [6] | Potency [7] | Potency [8] | Potency [9] | Potency [10]

COC(=O)CC#N
inactive: Potency [1] | max response [2] 9.57% | Potency [3] | Potency [4] | Potency [5] | Potency [6] | Potency [7] | Potency [8] | Potency [9] | Potency [10]

C=CC(=O)OCCN(CC)CC
inactive: Potency [1] | max response [2] 3.34% | Potency [3] | Potency [4] | Potency [5] | Potency [6] | Potency [7] | Potency [8] | Potency [9] | Potency [10]

CCCC(C)CCC(C)=O (stereo not given)
inactive: Potency [1] | max response [2] 12.6% | Potency [3] | Potency [4] | Potency [5] | Potency [6] | Potency [7] | Potency [8] | Potency [9] | Potency [10]

CCCCC(CC)COC(=O)c1ccc(O)cc1 (stereo not given)
inactive and 30.9 µM (active): Potency [4]
inactive: Potency [1] | Potency [5] | Potency [8] | Potency [10]
active: Potency [2] 48.8 µM | Potency [3] 43.5 µM and 21.9 µM | Potency [6] 34.7 µM | Potency [7] 34.7 µM | Potency [9] 43.5 µM and 21.9 µM

O=S(=O)(O)c1cc(S(=O)(=O)O)c2ccc3c(S(=O)(=O)O)cc(S(=O)(=O)O)c4ccc1c2c43
inactive: viability change, negative = cytotoxic [1] 0.921% [at 15.8 µM] | max response [2] 2.05% | activity change [3] -0.396% [at 15.8 µM, stronger effect = higher value] | cytotoxicity increase [4] -4.69% [at 15.8 µM] | activity change, negative = cytotoxic [5] 5.28% [at 15.8 µM] | cytotoxicity [6] -8.46% [at 15.8 µM] | cytotoxicity increase [7] -11.4% [at 15.8 µM] | activity change, negative = cytotoxicity [8] 3.1% [at 15.8 µM] | cytotoxicity increase [9] -1.7% [at 15.8 µM] | cytotoxicity [10] -2.2% [at 15.8 µM]

OCCCCl
inactive: Potency [1] | max response [2] 8.9% | Potency [3] | Potency [4] | Potency [5] | Potency [6] | Potency [7] | Potency [8] | Potency [9] | Potency [10]

CN1CN(C)CN(C)C1
inactive: Potency [1] | max response [2] -12.7% | Potency [3] | Potency [4] | Potency [5] | Potency [6] | Potency [7] | Potency [8] | Potency [9] | Potency [10]

COc1nccnc1CC(C)C
inactive: Potency [1] | max response [2] 10.2% | Potency [3] | Potency [4] | Potency [5] | Potency [6] | Potency [7] | Potency [8] | Potency [9] | Potency [10]

CCN=c1cc2oc3cc(NCC)c(C)cc3c(-c3ccccc3C(=O)OCC)c-2cc1C
inactive: Potency [8]
active: Potency [1] 24.5 µM and 21.9 µM | Potency [2] 614 nM and 550 nM | Potency [3] 12.3 µM and 11 µM | Potency [4] 10.9 µM and 6.17 µM | Potency [5] 43.5 µM and 21.9 µM | Potency [6] 19.4 µM and 5.49 µM | Potency [7] 21.8 µM and 6.17 µM | Potency [9] 10.9 µM and 11 µM | Potency [10] 6.89 µM and 6.17 µM

C[Si](C)(C)Cl
inactive: Potency [1] | max response [2] 8.44% | Potency [3] | Potency [4] | Potency [5] | Potency [6] | Potency [7] | Potency [8] | Potency [9] | Potency [10]

CCCCCCCC(C)=O
inactive: Potency [1] | max response [2] 0.179% | Potency [3] | Potency [4] | Potency [5] | Potency [6] | Potency [7] | Potency [8] | Potency [9] | Potency [10]

CC(C)=CCCC(C)O (stereo not given)
inactive: Potency [1] | max response [2] 0.513% | Potency [3] | Potency [4] | Potency [5] | Potency [6] | Potency [7] | Potency [8] | Potency [9] | Potency [10]
